In all, about 1,100 compounds were measured (“Renilla luciferase signal (cell health) relative to plate median”: median about 0.97, highest 2% from about 1.6 on). Shown is part of a subset that was picked to be rich in the highest values.
Test system: HEK293T (UBE3A T485A transfected, BAR Wnt reporter)
Assay: Renilla luciferase signal (cell health) relative to plate median (fold (linear ratio)); higher = higher Renilla signal
Settings: 24 h
Procedure, shortened: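 Chemicals were robotically dosed at 0.01–100 uM for 24 h onto HEK293T cells, starting four hours after transfection with a BAR firefly luciferase Wnt reporter, TK-Renilla and an expression plasmid. The cells had been plated at 4500 cells/well in DMEM with 10% FBS at 37°C and 5% CO2. Following a Dual-Glo luciferase readout, the firefly/Renilla ratio served as the Wnt activity measure and raw Renilla as the cell health measure, both median-centred on each plate. Each value is the mean of four biological replicates.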

Row | SMILES | Renilla luciferase signal (concentration: 0.1 uM) | Renilla luciferase signal (concentration: 1 uM) | Renilla luciferase signal (concentration: 10 uM) | Renilla luciferase signal (concentration: 100 uM) | Renilla luciferase signal (concentration: 0.01 uM)
1 | CN(C)[C@@H]1C(O)=C(C(N)=O)C(=O)[C@@]2(O)C(O)=C3C(=O)c4c(O)cccc4[C@@](C)(O)[C@H]3[C@H](O)[C@@H]12.Cl [Oxytetracycline hydrochloride] | 0.959 | 1.35 | 2.28 | 0.903 | –
2 | CN(C)[C@@H]1C(O)=C(C(N)=O)C(=O)[C@@]2(O)C(O)=C3C(=O)c4c(O)cccc4[C@@](C)(O)[C@H]3C[C@@H]12 [Tetracycline] | 0.672 | 0.805 | 0.694 | 1.7 | –
3 | Cc1ccc(S(=O)(=O)NC(=O)NN2CCCCCC2)cc1 [Tolazamide] | 0.729 | 0.841 | 0.872 | 1.19 | –
4 | CNCc1ccc(NC(=O)c2c[nH]c3c2C(=O)CCC3)cc1 | 0.616 | 0.8 | 0.437 | 0.144 | –
5 | CN(C)[C@@H]1C(O)=C(C(N)=O)C(=O)[C@@]2(O)C(O)=C3C(=O)c4c(O)cccc4[C@@](C)(O)[C@H]3[C@H](O)[C@@H]12.O.O [Oxytetracycline dihydrate] | 0.636 | 0.879 | 0.861 | 0.964 | 0.781
6 | CCc1cc(C2=C(C(=O)[O-])N(c3ccccc3C(F)(F)F)S(=O)(=O)c3ccccc32)cc2c1OCO2.[K+] [Fandosentan potassium salt] | 1.01 | 1.1 | 0.887 | 0.331 | –
7 | CC(C)(C)CC(C)(C)c1ccc(O)c(-n2nc3ccccc3n2)c1 [Octrizole] | 1.08 | 1.17 | 1.27 | 1.31 | –
8 | CC(=O)CC(c1ccccc1)c1c(O)c2ccccc2oc1=O (stereo not given) [Warfarin] | 1.16 | 0.923 | 0.762 | 1.24 | –
9 | CN(C)CCCN(C)CCCN(C)C [2,6,10-Trimethyl-2,6,10-triazaundecane] | 0.932 | 0.811 | 0.918 | 0.932 | –
10 | O=C1CN(N=Cc2ccc([N+](=O)[O-])o2)C(=O)N1 [Nitrofurantoin] | 0.891 | 1.01 | 1.69 | 0.345 | –
11 | [Cl-].[K+] | 0.999 | 1.06 | 1.02 | 1.88 | 1.13
12 | O=C([O-])c1[nH]n(-c2ccc(S(=O)(=O)[O-])cc2)c(=O)c1/N=N/c1ccc(S(=O)(=O)[O-])cc1.[Na+].[Na+].[Na+] [FD&C Yellow 5] | 1.1 | 1.15 | 1.15 | 0.999 | –
13 | COC(=O)c1ccc(C(=O)OC)cc1 [Dimethyl terephthalate] | 0.95 | 1.09 | 1.01 | 1.36 | –
14 | CCOCCOCCO [2-(2-Ethoxyethoxy)ethanol] | 0.939 | 1.02 | 0.906 | 1.17 | –
15 | Cc1cc(C=C2SC(=O)N(c3ccccc3)C2=O)c(C)n1-c1cccnc1 | 1.02 | 1.06 | 0.979 | 0.257 | –
16 | COc1c(Cl)ccc(Cl)c1C(=O)O [Dicamba] | 1.05 | 1.14 | 1.04 | 1.52 | 1.07
17 | CC[C@H]1CC[C@H](NCc2cc3c(cc2OC)[C@H]2C[C@H]2C(=O)N3C)[C@H](c2ccccc2)N1 | 0.925 | 0.69 | 0.042 | 0.0275 | –
18 | O=C(O)c1cccc(C(=O)O)c1 [1,3-Benzenedicarboxylic acid] | 1.04 | 1.04 | 1.06 | 1.35 | –

Row | SMILES | Renilla luciferase signal (concentration: 0.1 uM) | Renilla luciferase signal (concentration: 1 uM) | Renilla luciferase signal (concentration: 10 uM) | Renilla luciferase signal (concentration: 100 uM) | Renilla luciferase signal (concentration: 0.01 uM)
19 | O=C(O)c1ccc([N+](=O)[O-])cc1 [4-Nitrobenzoic acid] | 1.01 | 0.971 | 1.08 | 1.33 | –
20 | CC(C)CCCCCCOC(=O)C1CCCCC1C(=O)OCCCCCCC(C)C (stereo not drawn) [Diisononyl cyclohexane-1,2-dicarboxylate] | 0.946 | 1.13 | 1.06 | 1.38 | –
21 | CCN(Cc1c(F)cccc1Cl)c1c([N+](=O)[O-])cc(C(F)(F)F)cc1[N+](=O)[O-] [Flumetralin] | 0.795 | 0.84 | 1 | 0.766 | 1.1
22 | CCOC(=O)COc1cc(-n2ncc(C(F)(F)F)c(C)c2=O)c(F)cc1Cl [Flufenpyr-ethyl] | 0.957 | 1.07 | 1.03 | 1.51 | 1.2
23 | NCc1cccc(C2CCN(C(=O)c3ccc(C#Cc4ccccc4F)o3)CC2)c1 | 1.16 | 0.989 | 1.04 | 1.31 | –
24 | CCc1ccc(O)c(C(C)(C)C)c1 [2-tert-Butyl-4-ethylphenol] | 1.28 | 1.07 | 1.02 | 1.22 | –
25 | CC(C(C)N1CC(=O)NC(=O)C1)N1CC(=O)NC(=O)C1 (stereo not given) | 0.674 | 0.785 | 0.383 | 0.396 | 0.735
26 | CCCCCCCCCCCCCCCCCC(=O)O [Octadecanoic acid] | 0.913 | 0.958 | 0.923 | 1.4 | –
27 | CN(C)CCCN1c2ccccc2Sc2ccc(Cl)cc21.Cl [Chlorpromazine hydrochloride] | 1.17 | 1.23 | 1.24 | 0.575 | –
28 | C[C@]12C[C@H](O)[C@H]3[C@@H](CCC4=CC(=O)CC[C@@]43C)[C@@H]1CC[C@@H]2C(=O)CO [Corticosterone] | 0.641 | 0.712 | 0.847 | 0.636 | –
29 | C=CCCCCCCCCC(=O)O [10-Undecenoic acid] | 0.947 | 0.883 | 0.917 | 1.16 | –
30 | CC(=O)S[C@H](C(=O)N[C@H]1Cc2ccccc2[C@H]2CCC[C@@H](C(=O)O)N2C1=O)C(C)C [Ilepatril] | 0.879 | 0.836 | 0.857 | 1.53 | –
31 | O=C1OC(c2ccc(O)cc2)(c2ccc(O)cc2)c2ccccc21 [Phenolphthalein] | 1.1 | 1.09 | 1.15 | 0.0287 | –
32 | O=C(O)c1ccccc1 [Benzoic acid] | 1.21 | 1.13 | 1.35 | 1.77 | –
33 | OCC(CO)(CO)CO [Pentaerythritol] | 0.898 | 1.02 | 1.08 | 2.01 | –
34 | CC(C)(O)c1ccc(CNC(=O)c2cccnc2Oc2ccc3nonc3c2)cc1 | 0.961 | 0.975 | 0.999 | 0.124 | –
35 | COc1ccc2c(c1)c(CC(=O)O)c(C)n2C(=O)c1ccc(Cl)cc1 [Indomethacin] | 1.09 | 1.15 | 1.17 | 0.248 | –
36 | CCCCCCCCCCCCCCO [1-Tetradecanol] | 0.93 | 0.831 | 0.94 | 0.92 | –

— the supplement of paper PMC9254222
